Calls of active or inactive are those of the source. How the source made its calls: active means hit-call score of the fitted dose curve at least 0.9, where 1 is the maximum; inactive means score below 0.9.

This assay in a line: ATG_Ets_CIS: Attagene CIS-FACTORIAL HepG2 Assay for human Erythroblast Transformation Specific (ETS) (AID 2282941). The conditions noted are these: HepG2 ETS cis-reporter transcription, actives raise or lower the signal. As to the method: ATG_CIS is a cell-based, multiplexed-readout assay that uses HepG2, a human liver cell line, with measurements taken at 24 hours after chemical dosing in a 24-well plate.ATG_Ets_CIS is one of 52 assay component(s) measured or calculated from the ATG_CIS assay. It is designed to make measurements of mRNA induction, a form of inducible reporter, as detected with fluorescence intensity signals by Reverse transcription polymerase chain reaction (RT-PCR) and Capillary electrophoresis technology.Data from the assay component ATG_Ets_CIS was analyzed into 1 assay endpoint. This assay endpoint, ATG_Ets_CIS, was analyzed with bidirectional fitting relative to DMSO as the negative control and baseline of activity. Using a type of inducible reporter, measures of mRNA for gain or loss-of-signal activity can be used to understand the reporter gene at the transcription factor-level as they relate to the gene ETS1. Furthermore, this assay endpoint can be referred to as a primary readout, because this assay has produced multiple assay endpoints where this one serves a reporter gene function. To generalize the intended target to other relatable targets, this assay endpoint is annotated to the dna binding intended target family, where the subfamily is winged helix-turn-helix.
Human liver HepG2 cells are transiently transfected with multiple reporter transcription units (MRTUs) in 6-well plates using FuGene 6 reagent (Roche; 3 ml FuGene/1 mg DNA). The MRTU constructs are regulated by a cis-regulating element (promoter). […] A major difference between the CIS and TRANS system is that in CIS activities of endogenous TFs are measured, whereas the TRANS assay evaluates changes in activities of exogenous, chimeric NR-Gal4 proteins. […] At the end of 24 hour incubation, total RNA was isolated using TriZol reagent (Invitrogen). The isolated RNA is then reverse-transcribed using oligo(dT) primer and Mo-MLV reverse transcriptase (Invitrogen) with DNAse I (Ambion) treatment for 30 min. The one-tenth of the produced cDNA was amplified by PCR using Taq DNA polymerase (Invitrogen) and two reporter sequence-specific primers. The PCR products were fluorescently labeled by primer extension with 6-arboxyfluorescein (6-FAM) 5'-labeled reporter sequence-specific primer (2 min at 95 C, 20 s at 68 C and 10 min at 72 C) and these products were digested with 5U of HpaI (New England Biolabs) for 2h at 37 C. The fragments were purified using Qiaquick PCR columns (Qiagen), analyzed on an ABI 3130xL genetic analyzer (Applied Biosystems) with peak positions identified by using a set of X-rhodamine (ROX)-labeled MapMarker1000 molecular weight standards (BioVentures). The raw capillary electrophoresis data was processed using Attagraph software (Attagene).
Regarding `CNC(=C[N+](=O)[O-])NCCSCc1ccc(CN(C)C)o1`, the molecule was called inactive.

As for `CC1=CC[C@@H](C(C)(C)O)CC1`, the molecule was classed as inactive.

For `O=C1CCC(=O)N1`, the molecule was called inactive.

In the case of `CCC(C)(C)C1CCC(=O)CC1`, the molecule was classed as inactive.

Regarding `CC1=CC(O)CC(C)(C)C1` (stereo not given), the outcome was inactive.

For the molecule `CC/C=C\CCCCO`, the molecule was classed as inactive.

As for `CCCCOCCOC(=O)c1ccccc1C(=O)OCCOCCCC`, the call was inactive.

As for `C[C@]12CC[C@@H]3c4ccc(O)cc4CC[C@H]3[C@@H]1CC[C@@H]2O`, the outcome was inactive.

Regarding `CCC(C)(C)C1CCC(OC)CC1` (stereo not given), the result was inactive.

Consider `C=COCC1CCC(COC=C)CC1` (stereo not given), for which the call was inactive.

With `COc1ccccc1NC(=O)CC(C)=O`, the result was inactive.

For the molecule `CCCCCC1C(=O)CCC1CC(=O)OC` (stereo not given), the molecule was called inactive.

As to `CCCCCCCCCCCCOCCOS(=O)(=O)O`, the outcome was inactive.

For the molecule `CC(=N[Si](C)(C)C)O[Si](C)(C)C`, the result was inactive.

For the molecule `CN(C)CCC=C1c2ccccc2CCc2ccccc21`, the molecule was classed as inactive.

As to `c1ccc2scnc2c1`, the outcome was inactive.

For the molecule `C[N+](C)(C)CCO`, the result was inactive.

As to `CC(C)(O)CCc1ccccc1`, the call was inactive.

Take `CCCCCCC(C)O` (stereo not given): the outcome was inactive.

On to `N#CCCNCCC#N`, for which the outcome was inactive.

`CC/C=C\CCOC(=O)C(C)C`: the call was inactive.

`CCCCCCCC(=O)N(C)C`: the molecule was classed as inactive.

Turning to `Cc1cc(O)c(C)c(C)c1O`, the molecule was classed as inactive.

For the molecule `CC(=O)C1=C(C)[C@@H]2C[C@@]3(C1)[C@H](C)CC[C@H]3C2(C)C`, the result was inactive.

With `CC1=C(C=O)C(C)(C)CCC1`, the outcome was inactive.

Turning to `CC(O)COCC(C)O` (stereo not given), the molecule was classed as inactive.

As for `CCCCCCCCCCO[C@@H]1O[C@H](CO)[C@@H](O)[C@H](O)[C@H]1O`, the call was inactive.

As to `CCCCCCOc1ccc(O)cc1`, the molecule was called inactive.

With `Nc1cc([N+](=O)[O-])ccc1C(=O)O`, the molecule was classed as inactive.

`NC(=O)c1cccnc1`: the result was inactive.

With `CCCCCCCCCCCCN1CCOCC1`, the molecule was classed as inactive.

As for `OC[C@@H](O)[C@H](O)[C@@H](O)[C@@H](O)CO`, the outcome was inactive.

Regarding `CC(C)=CCCC(C)=CC(=O)O`, the call was inactive.

On to `CCCO[Si](OCCC)(OCCC)OCCC`, for which the molecule was classed as inactive.

As for `CN(C)C(=O)Nc1ccccc1`, the call was inactive.

Consider `Cc1cc(O)c2c(c1)C(=O)c1cc(O)cc(O)c1C2=O`, for which the AC50 was 19.3 µM (active).

Consider `CCC(C)C1CCCCC1=O` (stereo not given), for which the outcome was inactive.

As for `O=S(=O)(O)CCCN1CCOCC1`, the molecule was classed as inactive.

On to `CCCCCCCCCO`, for which the call was inactive.

Take `c1ccc(Cc2ccccc2)cc1`: the result was inactive.

The record behind these values is PubChem BioAssay (EPA / NIEHS).
